According to ChEMBL document CHEMBL1157539, “Thousands of chemical starting points for antimalarial lead identification” (Nature, 2010):

Test system: HepG2
Test: GSK_TCMDC: Percent inhibition of human HepG2 cell line. Test compounds present at 10uM.
Format: functional

| SMILES | Inhibition |
| --- | --- |
| CN1CCC(N2CCN(Cc3cccc(-c4ccc(-c5nc6cc(F)ccc6[nH]5)cc4)c3)CC2)CC1.O=C(O)C(F)(F)F | 92% |
| Cc1nnsc1C(=O)Nc1cccc(-c2csc(-c3nc4ccccc4[nH]3)c2)c1 | 51% |
| CCC(C)c1ccc(NC(=O)Nc2ccnc3ccccc23)cc1.Cl (stereo not given) | 27% |
| CN=C(NC)c1cccc(NC(=O)C=Cc2ccc(C=CC(=O)Nc3cccc(C(=NC)NC)c3)cc2)c1.Cl | 21% |
| O=C(Nc1cc(C(F)(F)F)cc(C(F)(F)F)c1)c1cccc([N+](=O)[O-])c1 | 23% |
| COc1ccc(CNCc2ccc(F)cc2)cc1-c1ccc(OC)c(S(=O)(=O)NCCN2CCCC2)c1.O=C(O)C(F)(F)F | 24% |
| COCCn1c(Sc2ncnc3sccc23)nc2ccccc21 | 0% |
| O=C(NCc1ccc(F)cc1)Nc1ccc(-c2cccc(-c3nc4cc(F)ccc4[nH]3)c2)cc1 | 31% |
| Cc1ccc(NC(=O)c2ccc3ncccc3c2)cc1OC1CCN(Cc2ccsc2)CC1.O=C(O)C(F)(F)F | 21% |
| COc1ccc(NC(=O)/C=C/c2ccc(Cl)c(Cl)c2)cc1N1CCN(C)CC1 | 23% |
| Cc1cc(N[C@@H](CC(C)C)C(=O)NCc2cccc(F)c2)nc(Nc2ccccc2)n1.O=C(O)C(F)(F)F | 0% |
| COc1cc(NC(=O)c2ccc(-c3ccccc3)cc2)ccc1OCCCN1CCC(c2ccccc2)CC1.Cl | 46% |
| Br.Cc1cc(C)c(CON2C(=N)N=C(N)NC2(C)C)cc1C | 65% |
| O=C(O)C(F)(F)F.OCCN1CCN(Cc2cccc(-c3cccc(-c4nc5cc(F)ccc5[nH]4)c3)c2)CC1 | 41% |
| Cc1ccccc1C1CCN(C2CCC(NC(=O)/C=C/c3cccc(F)c3F)CC2)CC1 (stereo not given) | 57% |
| CCC1CN2CCc3c([nH]c4ccccc34)C2CC1CC1=NCCc2c1[nH]c1ccc(OC)cc21.Cl (stereo not given) | 99% |
| CCC(=O)OC(CCN(CC)CC)(c1ccccc1)c1ccccc1 | 30% |
| CC[C@H](C)CNC(=O)c1cncc(-c2ccc(CNCCOc3ccccc3)cc2)c1.O=C(O)C(F)(F)F | 7% |
| CC(C)CCN1CCC(Oc2ccc(NC(=O)c3cccs3)cc2Cl)CC1.O=C(O)C(F)(F)F | 31% |
| Cc1ccc(O)cc1Nc1ccnc2cc(-c3ccccn3)ccc12.Cl [GW440139A] | 6% |

| SMILES | Inhibition |
| --- | --- |
| CC(C)CNCc1ccc(-c2cccc(CN(CCN(C)C)C(=O)CCC3CCCC3)c2)cc1.O=C(O)C(F)(F)F | 56% |
| Oc1c(C(Nc2ccccn2)c2ccco2)cc(Cl)c2cccnc12 (stereo not given) | 41% |
| c1csc(-c2ccc3c(c2)CC(NCc2c[nH]c4cnccc24)C3)c1 (stereo not given) | 9% |
| O=c1c(Br)c(C(F)(F)F)[nH]c2ccc(Oc3ccccc3)cc12 | 6% |
| CCCCCCCCN1CCN(CCCCCCNc2c3ccccc3nc3ccccc23)CC1.Cl | 100% |
| COc1cccc(NC(=O)c2nc(N3CCN(c4ccncc4)CC3)ccc2Cl)c1.O=C(O)C(F)(F)F | 14% |
| Cc1cc(NC(=O)Nc2ccc(C#N)cc2)c2ccccc2n1 | 88% |
| Br.N=C(N)Nc1nc(-c2cc(NC(=O)C(F)(F)F)cc([N+](=O)[O-])c2)cs1 | 7% |
| c1ccc(COc2ccc(C3CCCCC3)cc2)nc1 | 0% |
| Cc1cccc(NC(=O)Nc2ccc(I)c(OCCN(C)C)c2)c1C | 13% |
| CC1CCCC(NC(=O)CCOc2ccccc2)C1 (stereo not given) | 0% |
| Cc1[nH]c(CNCCCNc2cc(=O)c3ccccc3[nH]2)c(Br)c1Br | 0% |
| O=C(Cn1c(=O)oc2ccccc21)N1CCC(n2c(=O)n(CCCN3CCOCC3)c3ccccc32)CC1 | 11% |
| CC(C)c1ccc(S(=O)(=O)N(c2ccc3c(c2)OCO3)C2CCN(Cc3ccccc3)C2)cc1 (stereo not given) | 1% |
| COc1cc(Nc2ncc3c(C)nc(-c4cc5ccccc5[nH]4)n3n2)cc(OC)c1OC | 19% |
| O=CO.O=S1(=O)NCc2ccc(Nc3nccc(Nc4ccc5c(cnn5Cc5ccccc5)c4)n3)cc21 | 0% |
| CC(C)(CNC(=O)[C@@H]1CCCN(CCOc2ccc(Cl)cc2)C1)c1nc(-c2ccc(Cl)c(O)c2)c(-c2ccncc2)[nH]1.Cl | 58% |
| N/C(=N\c1cccc(Cc2ccccc2)n1)NCc1ccccc1 | 57% |
| Cc1cc(NCCC(=O)NCCOc2ccccc2)nc(NCCc2ccc(F)cc2)n1.O=C(O)C(F)(F)F | 14% |
| Cl.N#Cc1ccc(-c2ccc3nc(N4CCCN(C5CCC5)CC4)ccc3c2)cc1 | 36% |
